Measurements: publication PMC4336329 (PLoS ONE, 2015)
Out of some 310,000 compounds screened, about 14,000 (4.5%) showed an effect of 50% or more. The effect is printed as a negative number. For the sample, strong results were picked, then their nearest neighbours and some compounds at random.
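Note: peak tail current of the secondary pulse compared with the same well before compound.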

The molecules below were run against human ether-à-go-go-related gene (hERG) potassium channel (human, UniProt Q12809) (assay: primary screen, population patch clamp on CHO cells stably expressing hERG; higher = less effect of the substance).
Chain of human ether-à-go-go-related gene (hERG) potassium channel (Q12809 whole entry, looked up): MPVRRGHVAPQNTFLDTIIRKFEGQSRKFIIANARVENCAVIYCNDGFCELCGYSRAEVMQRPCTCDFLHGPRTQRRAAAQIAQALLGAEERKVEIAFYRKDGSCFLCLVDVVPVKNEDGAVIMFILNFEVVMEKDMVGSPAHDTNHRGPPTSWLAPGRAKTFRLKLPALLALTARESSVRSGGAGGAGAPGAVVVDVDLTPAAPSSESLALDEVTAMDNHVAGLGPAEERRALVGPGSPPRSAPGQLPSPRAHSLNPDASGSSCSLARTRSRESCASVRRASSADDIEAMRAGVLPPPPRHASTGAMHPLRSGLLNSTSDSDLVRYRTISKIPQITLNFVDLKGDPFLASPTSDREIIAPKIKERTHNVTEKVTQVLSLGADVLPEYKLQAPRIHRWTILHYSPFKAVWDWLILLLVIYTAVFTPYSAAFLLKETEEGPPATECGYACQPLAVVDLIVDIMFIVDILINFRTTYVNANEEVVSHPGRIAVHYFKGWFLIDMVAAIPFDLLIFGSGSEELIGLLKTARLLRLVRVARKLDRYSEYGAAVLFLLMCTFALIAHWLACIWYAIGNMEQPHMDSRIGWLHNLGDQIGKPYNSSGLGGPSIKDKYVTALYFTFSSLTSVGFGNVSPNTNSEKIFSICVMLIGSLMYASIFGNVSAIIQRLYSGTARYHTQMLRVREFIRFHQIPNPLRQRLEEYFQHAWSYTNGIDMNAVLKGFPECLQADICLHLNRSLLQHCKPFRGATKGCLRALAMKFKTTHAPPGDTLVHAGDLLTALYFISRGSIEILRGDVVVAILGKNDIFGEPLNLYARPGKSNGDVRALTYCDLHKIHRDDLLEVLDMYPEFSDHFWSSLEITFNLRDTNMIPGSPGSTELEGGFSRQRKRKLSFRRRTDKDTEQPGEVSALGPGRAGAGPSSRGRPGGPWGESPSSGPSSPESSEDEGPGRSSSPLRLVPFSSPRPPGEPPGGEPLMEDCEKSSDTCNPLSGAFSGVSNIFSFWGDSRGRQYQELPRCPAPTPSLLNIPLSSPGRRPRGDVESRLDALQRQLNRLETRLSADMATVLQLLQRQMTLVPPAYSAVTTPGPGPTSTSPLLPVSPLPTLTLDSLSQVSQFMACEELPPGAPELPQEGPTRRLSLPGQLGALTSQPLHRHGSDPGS
CCOc1ccc(OCCC(=O)N2CCN(S(=O)(=O)c3ccc(F)cc3)CC2)cc1 was tested, and the “hERG current change (%, negative = inhibition) at 10uM” value was -6.61%.
With Cc1ccc(OCC(=O)Nc2ccccc2F)cc1C the “hERG current change (%, negative = inhibition) at 10uM” value was 23.6%.
COc1ccc(/C=C2/SC(=S)N(CCCC(=O)Nc3cccc(O)c3)C2=O)cc1 was tested, and the “hERG current change (%, negative = inhibition) at 10uM” value was 9.11%.
With Cc1cccc(C(=O)NNS(=O)(=O)c2ccc(F)cc2)c1 the “hERG current change (%, negative = inhibition) at 10uM” value was 8.24%.
In the case of CC(C)(C)OC(=O)N1C[C@H](O)C[C@H]1C(=O)OCC(=O)c1ccc([N+](=O)[O-])cc1, the “hERG current change (%, negative = inhibition) at 10uM” value is reported as -63.4%.
With Cc1cc(C)c(-n2c(C)cc(/C=C3/NC(=O)NC3=O)c2C)c(C)c1 the “hERG current change (%, negative = inhibition) at 10uM” value was -9.75%.
For NC(=O)c1ccc(-c2nnn(CC(=O)Nc3cccc(S(=O)(=O)N4CCCC4)c3)n2)cc1, the “hERG current change (%, negative = inhibition) at 10uM” value was 4.54%.
In the case of COc1cccc(/C=C2/C(=O)NN(c3ccc(C)c(C)c3)C2=O)c1, the “hERG current change (%, negative = inhibition) at 10uM” value is reported as -3.01%.
For COc1ccc(CN2C(=O)NC3(CCCc4ccccc43)C2=O)cc1F (stereo not drawn), the “hERG current change (%, negative = inhibition) at 10uM” value was -14.4%.
Cc1ccccc1N1C(=O)CSC1=C(C#N)C#N was tested, and the “hERG current change (%, negative = inhibition) at 10uM” value was 18.3%.
In the case of O=C(c1ccc(F)cc1)C1CCN(C(=S)Nc2ccccc2)CC1, the “hERG current change (%, negative = inhibition) at 10uM” value is reported as -28.8%.
With Cc1ccc(N2CCN(CC(O)COc3ccccc3)CC2)cc1 (stereo not drawn) the “hERG current change (%, negative = inhibition) at 10uM” value was -50.9%.
COCCCN(C(=S)Nc1cccc(Cl)c1)C(C)c1ccncc1 (stereo not drawn) was tested, and the “hERG current change (%, negative = inhibition) at 10uM” value was -17.3%.
In the case of c1ccc(CN2C3=NCCN3c3ccccc32)cc1, the “hERG current change (%, negative = inhibition) at 10uM” value is reported as -39.5%.
For COc1ccc(OCC(=O)N2CC3(C)CC2CC(C)(C)C3)cc1 (stereo not drawn), the “hERG current change (%, negative = inhibition) at 10uM” value was -21.2%.
For COc1ccccc1CNS(=O)(=O)c1ccc(Cl)s1, the “hERG current change (%, negative = inhibition) at 10uM” value was -6.4%.
For CCOc1ccc(NC(=O)CN2CCN(c3ccc(F)cc3)CC2)cc1, the “hERG current change (%, negative = inhibition) at 10uM” value was -22.2%.
O=C(/C=C/c1cccc([N+](=O)[O-])c1)N1CCOCC1 was tested, and the “hERG current change (%, negative = inhibition) at 10uM” value was -3.86%.
O=C(NC1CCCN(c2ccc(C(F)(F)F)cn2)C1)c1cc(Cl)ccc1F (stereo not drawn) was tested, and the “hERG current change (%, negative = inhibition) at 10uM” value was 5.34%.
With O=C1N(Cc2cccnc2)C[C@@H]2C[C@@H](c3ccccc3C#Cc3ccccc3)N3CCC[C@@]123 the “hERG current change (%, negative = inhibition) at 10uM” value was -69.5%.
For CC(=O)c1cccc(N(C(=O)Cn2nnc3ccccc32)C(C(=O)NCc2ccccc2)c2ccccn2)c1 (stereo not drawn), the “hERG current change (%, negative = inhibition) at 10uM” value was -39%.
COc1ccc(C(=O)c2c3ccc(OC)cc3[n+]([O-])n2CCCC(N)=O)cc1 was tested, and the “hERG current change (%, negative = inhibition) at 10uM” value was -34.9%.
For COc1ccc(Cl)cc1NC(=O)NCC1CCN(Cc2cc(C)ccc2C)CC1, the “hERG current change (%, negative = inhibition) at 10uM” value was -67.7%.
With CCOc1ccc(C(c2c(NC(=O)c3ccccc3)sc(C)c2C)N2CCN(CCO)CC2)cc1 (stereo not drawn) the “hERG current change (%, negative = inhibition) at 10uM” value was -21.1%.
With Cc1cccn2c(=O)c3cc(C(=O)NCc4cccnc4)c(=N)n(C(C)C)c3nc12 the “hERG current change (%, negative = inhibition) at 10uM” value was -69.4%.
CSc1ncccc1C(=O)Nc1ccc(C)cn1 was tested, and the “hERG current change (%, negative = inhibition) at 10uM” value was 0.536%.
With COc1ccc(C(=O)/C=C2\NCCc3cc(OC)c(OC)cc32)cc1OC the “hERG current change (%, negative = inhibition) at 10uM” value was 11.6%.
For COC(=O)c1[nH]c2ccccc2c1NC(=O)Oc1ccccc1, the “hERG current change (%, negative = inhibition) at 10uM” value was 12%.
For Cc1ccc(S(=O)(=O)N(C)C)cc1NC(=O)CSc1nc2ccccc2[nH]1, the “hERG current change (%, negative = inhibition) at 10uM” value was -29.4%.
For O=C(O)CCn1c2c(c3ccccc31)CCCC2, the “hERG current change (%, negative = inhibition) at 10uM” value was 25.3%.
In the case of CC(C)n1c(=NC(=O)c2ccco2)c(C#N)cc2c(=O)n3ccccc3cc21, the “hERG current change (%, negative = inhibition) at 10uM” value is reported as -52.2%.
In the case of CCn1c(SCc2ccccc2)nnc1C1CCN(S(=O)(=O)c2ccc(OC)cc2)CC1, the “hERG current change (%, negative = inhibition) at 10uM” value is reported as -60.8%.
COc1ccc(/C=C(\NC(=O)c2ccc([N+](=O)[O-])cc2)C(=O)NCCCn2ccnc2)cc1 was tested, and the “hERG current change (%, negative = inhibition) at 10uM” value was -69.4%.
With O=[N+]([O-])c1cccc(C(=NCc2ccccc2)NO)c1 the “hERG current change (%, negative = inhibition) at 10uM” value was 15.9%.
In the case of Cc1ccc(CSCC(Nc2ccc(C(=O)O)cc2[N+](=O)[O-])C(=O)O)cc1 (stereo not drawn), the “hERG current change (%, negative = inhibition) at 10uM” value is reported as 6.66%.
In the case of Cc1ccc(C=Nc2ccc(N(C)C)cc2)o1, the “hERG current change (%, negative = inhibition) at 10uM” value is reported as -0.267%.
Cc1cc(C)c(C#N)c(SCC(=O)CC(=O)OC(C)C)n1 was tested, and the “hERG current change (%, negative = inhibition) at 10uM” value was 1.82%.
In the case of COc1ccccc1-n1c(=O)[nH]c2c(C(N)=O)nc(CC(C)C)nc21, the “hERG current change (%, negative = inhibition) at 10uM” value is reported as 5.01%.
With COC(=O)c1cc2oc(C)cc2n1CC(=O)N1CCCc2ccccc21 the “hERG current change (%, negative = inhibition) at 10uM” value was -11.9%.
With O=C(COc1ccc(Cl)cc1Cl)Nc1ccc(CN2CCOCC2)cc1 the “hERG current change (%, negative = inhibition) at 10uM” value was 15.4%.
For O=C(c1ccc2c3c(cccc13)CC2)C1CCCN(CC2CC2)C1 (stereo not drawn), the “hERG current change (%, negative = inhibition) at 10uM” value was -46.3%.
COC/C=C/C1=CC2=CC(=O)C(C)(OC(=O)c3cnc4ccccc4n3)C(=O)C2=CN1Cc1ccco1 (stereo not drawn) was tested, and the “hERG current change (%, negative = inhibition) at 10uM” value was 0.0609%.
